Compounds without any hit were thinned out: in the full panel of roughly 79,000, 15% have a hit. Unmarked numbers belong to inactive results. Activity calls are given as the source filed them. No stated cut-off is given here; in the data, active means growth inhibition above about 70%; inactive means the rest.
experiment: NCI Yeast Anticancer Drug Screen. Data for the sgs1 mgt1 strain (AID 161);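 further: 0% = growth of cultures given vehicle only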; settings: S. cerevisiae sgs1 mgt1 strain, at 50.0 µM (retest, dose inferred, filed as 5.0), hits give high values
Outline: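 Compounds are added to genetically altered yeast, and growth is compared with cultures given vehicle alone to give percent inhibition.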

| SMILES | growth inhibition |
| --- | --- |
| C=CCNCCC1CCCCCC1 | 98% (active) |
| Cc1ccc(/C=C/C(=O)/C=C/c2ccc(C)o2)o1 | 97% (active) |
| CCCC(=O)c1cc(O)c(O)c(CN(C)Cc2cc(Cl)cc(C)c2O)c1O | 94% (active) |
| COC(=O)/C(C#N)=C/c1cc(OC)c(O)cc1Br | 68% |
| O=C(/C=C/c1ccccc1)CCN1CCOCC1 | 100% (active) |
| c1cc2c(c3c1CN(C1CCCCC1)CO3)OCN(C1CCCCC1)C2 | 16% |
| CSc1nc2ccccc2s1 | 4% |
| CC1(C)CC(=O)C(CSC(=O)c2ccccc2)=C(O)C1 | -3% |

same assay, conditions: S. cerevisiae sgs1 mgt1 strain, at 50.0 µM, hits give high values

| SMILES | growth inhibition |
| --- | --- |
| CCOc1ccccc1/C=C1\NC(=O)N(/C=C2\C(=O)Oc3ccccc3C2=O)C1=O | 97.2% (active) |
| CC(NNC(=S)N1CCCC1)c1ccc2ccccc2n1 (stereo not drawn) | 98% (active) |
| N#Cc1c(-c2ccc(Cl)cc2)c(C#N)c(=O)n(NS(=O)(=O)c2ccccc2)c1S | 81.3% (active) |
| CC(C)/C=C1\CCOC1=O | 39.8% |
| c1ccc(Nc2nnc3nc(-c4ccccc4)c(-c4ccccc4)nn23)cc1 | 91.5% (active) |
| O=C(NC(c1ccccc1)N1CCOCC1)c1ccccc1 (stereo not drawn) | 96.3% (active) |
| N[C@@H]1CCCC[C@@H]1N.O=C([O-])CN(CP(=O)([O-])[O-])CP(=O)([O-])[O-].[Pt+2] | 99.5% (active) |
| C/C=C\C(/C=C/C)(C(=O)OCCN(C)C)C(/C=C\C)(/C=C/C)C(=O)OCCN(C)C (stereo not drawn) | 95.8% (active) |
| COc1ccc(CCNC(=S)/N=C\C(C(=O)c2ccccc2)=C(\O)c2ccccc2)cc1OC | 99% (active) |
| Cc1ccccc1C1SCc2nc3ccccc3n21 (stereo not drawn) | 14.7% |
| O=C(Nc1ccc(Cl)cc1)Nc1nnc(/C=C/c2ccc(Cl)c(Cl)c2)o1 | 3.6% |
| Cc1c(CCCl)c(N=[N+]=[N-])n2c(nc3ccccc32)c1C#N | 56.6% |
| O=C(OCCCC(C(=O)c1ccccc1)=P(c1ccccc1)(c1ccccc1)c1ccccc1)c1ccccc1 | 61.5% |
| O=C(c1ccccc1)c1ccc(Cl)cc1 | 74.2% (active) |
| O=C1C(C(O)(C(F)(F)Cl)C(F)(F)Cl)CCCC1C(O)(C(F)(F)Cl)C(F)(F)Cl (stereo not drawn) | 99.8% (active) |
| CCN(CC)C(=S)N=Nc1c(O)[nH]c2ccccc12 | 89.3% (active) |
| c1csc(-c2nnc(C34CC5CC(CC(C5)C3)C4)o2)c1 | 83.3% (active) |
| C/C(O)=C(/C=N/C(=S)Nc1ccc(S(N)(=O)=O)cc1)C(=O)Nc1ccccc1C | 68.8% |
| CC(C)(Oc1ccc(-c2cccc3ccccc23)cc1)C(=O)O | 29.4% |
| CCc1scc(C)[n+]1CC(=O)c1cccc([N+](=O)[O-])c1 | -4.4% |

| SMILES | growth inhibition |
| --- | --- |
| O=C1CCC(C(c2ccccc2)(c2ccccc2)c2ccccc2)CC1=O (stereo not drawn) | -5.2% |
| Clc1ccc(C2SCc3nc4ccccc4n32)cc1Cl (stereo not drawn) | 98% (active) |
| OC(CBr)c1c(Br)ccc2ccccc12 (stereo not drawn) | 48% |
| O=C1OC(c2cccc(Cl)c2)Sc2ccccc21 (stereo not drawn) | 36.2% |
| c1ccc(N2CCN(c3ccccc3)C2Cc2c[nH]c3ccccc23)cc1 | 99.4% (active) |
| CC(=O)c1sc(Nc2ccc(Cl)c(Cl)c2)nc1C | 97% (active) |
| Cc1ncn(-c2ccccc2O)c1C | -28.7% |
| C[n+]1c(/C=C/c2ccc(N3CCCC3)cc2)sc2ccccc21 | 98.5% (active) |
| COc1ccc(-c2c(C#N)c(S)n(NS(=O)(=O)c3ccc(C)cc3)c(=O)c2C#N)cc1 | 61% |
| N#Cc1c(-c2ccc(Cl)c(Cl)c2)c(-c2ccc(Cl)c(Cl)c2)nn(CCO)c1=O | 97.5% (active) |
| NCc1ccc(O)c(O)c1O | 38.2% |
| C[CH2][Sn]([CH2]C)([O]C(=O)c1cc(OC)c(OC)c(OC)c1)[O][Sn]([CH2]C)([CH2]C)[O]C(=O)c1cc(OC)c(OC)c(OC)c1 | 23.6% |
| C=CCNCCC1CCCCCC1 | 49.1% |
| Cc1ccc(/C=C/C(=O)/C=C/c2ccc(C)o2)o1 | 75% (active) |
| CCCC(=O)c1cc(O)c(O)c(CN(C)Cc2cc(Cl)cc(C)c2O)c1O | 50.5% |
| COC(=O)/C(C#N)=C/c1cc(OC)c(O)cc1Br | 42.1% |
| O=C(/C=C/c1ccccc1)CCN1CCOCC1 | 86.5% (active) |
| c1cc2c(c3c1CN(C1CCCCC1)CO3)OCN(C1CCCCC1)C2 | 32.1% |
| CSc1nc2ccccc2s1 | -19.4% |
| CC1(C)CC(=O)C(CSC(=O)c2ccccc2)=C(O)C1 | 3.05% |

experiment: NCI Yeast Anticancer Drug Screen. Data for the cln2 rad14 strain (AID 165);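 further: 0% = growth equal to vehicle treated cultures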; settings: S. cerevisiae cln2 rad14 strain, at 5.0 µM (retest, dose inferred, filed as 0.5), hits give high values
Outline: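 Yeast strain cln2 rad14, bearing defects in cell cycle control and DNA repair, serves as the test system; values reflect growth inhibition compared with vehicle.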

| SMILES | growth inhibition |
| --- | --- |
| CCOc1ccccc1/C=C1\NC(=O)N(/C=C2\C(=O)Oc3ccccc3C2=O)C1=O | 6% |
| CC(NNC(=S)N1CCCC1)c1ccc2ccccc2n1 (stereo not drawn) | 4% |
| N#Cc1c(-c2ccc(Cl)cc2)c(C#N)c(=O)n(NS(=O)(=O)c2ccccc2)c1S | 46% |
| CC(C)/C=C1\CCOC1=O | 5% |
| c1ccc(Nc2nnc3nc(-c4ccccc4)c(-c4ccccc4)nn23)cc1 | -1% |
| O=C(NC(c1ccccc1)N1CCOCC1)c1ccccc1 (stereo not drawn) | -2% |
| N[C@@H]1CCCC[C@@H]1N.O=C([O-])CN(CP(=O)([O-])[O-])CP(=O)([O-])[O-].[Pt+2] | 3% |
| C/C=C\C(/C=C/C)(C(=O)OCCN(C)C)C(/C=C\C)(/C=C/C)C(=O)OCCN(C)C (stereo not drawn) | 2% |
| COc1ccc(CCNC(=S)/N=C\C(C(=O)c2ccccc2)=C(\O)c2ccccc2)cc1OC | -25% |
| Cc1ccccc1C1SCc2nc3ccccc3n21 (stereo not drawn) | -13% |
| O=C(Nc1ccc(Cl)cc1)Nc1nnc(/C=C/c2ccc(Cl)c(Cl)c2)o1 | 1% |
| Cc1c(CCCl)c(N=[N+]=[N-])n2c(nc3ccccc32)c1C#N | 20% |
| O=C(OCCCC(C(=O)c1ccccc1)=P(c1ccccc1)(c1ccccc1)c1ccccc1)c1ccccc1 | 6% |
| O=C(c1ccccc1)c1ccc(Cl)cc1 | 1% |
| O=C1C(C(O)(C(F)(F)Cl)C(F)(F)Cl)CCCC1C(O)(C(F)(F)Cl)C(F)(F)Cl (stereo not drawn) | 79% (active) |
| CCN(CC)C(=S)N=Nc1c(O)[nH]c2ccccc12 | 85% (active) |
| c1csc(-c2nnc(C34CC5CC(CC(C5)C3)C4)o2)c1 | -2% |
| C/C(O)=C(/C=N/C(=S)Nc1ccc(S(N)(=O)=O)cc1)C(=O)Nc1ccccc1C | -14% |
| CC(C)(Oc1ccc(-c2cccc3ccccc23)cc1)C(=O)O | -6% |
| CCc1scc(C)[n+]1CC(=O)c1cccc([N+](=O)[O-])c1 | 12% |

| SMILES | growth inhibition |
| --- | --- |
| O=C1CCC(C(c2ccccc2)(c2ccccc2)c2ccccc2)CC1=O (stereo not drawn) | -14% |
| Clc1ccc(C2SCc3nc4ccccc4n32)cc1Cl (stereo not drawn) | -16% |
| OC(CBr)c1c(Br)ccc2ccccc12 (stereo not drawn) | -3% |
| O=C1OC(c2cccc(Cl)c2)Sc2ccccc21 (stereo not drawn) | -7% |
| c1ccc(N2CCN(c3ccccc3)C2Cc2c[nH]c3ccccc23)cc1 | 17% |
| CC(=O)c1sc(Nc2ccc(Cl)c(Cl)c2)nc1C | 1% |
| Cc1ncn(-c2ccccc2O)c1C | -2% |
| C[n+]1c(/C=C/c2ccc(N3CCCC3)cc2)sc2ccccc21 | 60% |
| COc1ccc(-c2c(C#N)c(S)n(NS(=O)(=O)c3ccc(C)cc3)c(=O)c2C#N)cc1 | 48% |
| N#Cc1c(-c2ccc(Cl)c(Cl)c2)c(-c2ccc(Cl)c(Cl)c2)nn(CCO)c1=O | 39% |
| NCc1ccc(O)c(O)c1O | -16% |
| C[CH2][Sn]([CH2]C)([O]C(=O)c1cc(OC)c(OC)c(OC)c1)[O][Sn]([CH2]C)([CH2]C)[O]C(=O)c1cc(OC)c(OC)c(OC)c1 | 8% |
| C=CCNCCC1CCCCCC1 | 5% |
| Cc1ccc(/C=C/C(=O)/C=C/c2ccc(C)o2)o1 | 42% |
| CCCC(=O)c1cc(O)c(O)c(CN(C)Cc2cc(Cl)cc(C)c2O)c1O | -16% |
| COC(=O)/C(C#N)=C/c1cc(OC)c(O)cc1Br | 35% |
| O=C(/C=C/c1ccccc1)CCN1CCOCC1 | 0% |
| c1cc2c(c3c1CN(C1CCCCC1)CO3)OCN(C1CCCCC1)C2 | -12% |
| CSc1nc2ccccc2s1 | 4% |
| CC1(C)CC(=O)C(CSC(=O)c2ccccc2)=C(O)C1 | -2% |
